Hit rate of the full screen: of about 280,000 compounds, about 100 (0.036%) were called active. Another 11% or so got no clear call; they are omitted. Calls come from the whole dose curve; as a rule, active = well fitted inhibition curve with a large enough effect in the signal ratio, with a control signal flat (not every such curve was filed as active); inconclusive = small, poorly fitted or top-dose-only effect, or effect the other way, or a change in a side signal; inactive = no such curve, though single readings can be large or run the other way; the % refers to the signal ratio. The entries come from a sample that favours actives as a whole.
Target: Muscleblind-like protein 1 (Homo sapiens) (UniProt Q9NR56)
Sequence (Q9NR56 whole entry, looked up): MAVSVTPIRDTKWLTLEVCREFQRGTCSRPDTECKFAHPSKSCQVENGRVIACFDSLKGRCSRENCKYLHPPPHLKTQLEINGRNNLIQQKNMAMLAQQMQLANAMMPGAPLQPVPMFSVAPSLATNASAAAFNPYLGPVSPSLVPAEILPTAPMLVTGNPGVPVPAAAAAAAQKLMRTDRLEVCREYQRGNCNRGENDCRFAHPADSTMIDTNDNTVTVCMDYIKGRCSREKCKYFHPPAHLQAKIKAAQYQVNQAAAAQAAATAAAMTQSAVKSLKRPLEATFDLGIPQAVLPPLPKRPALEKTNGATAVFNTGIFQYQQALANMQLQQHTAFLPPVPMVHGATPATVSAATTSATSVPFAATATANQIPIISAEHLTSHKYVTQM
Assay: qHTS Assay for Inhibitors of MBNL1-poly(CUG) RNA binding
Conditions: TR-FRET MBNL1-His/biotin-(CUG)12 binding, 665/545 ratio; series mostly up to 57.5 µM
Description: NIH Chemical Genomics Center [NCGC] NIH Molecular Libraries Probe Production Centers Network [MLPCN] MLPCN Grant: R03 MH087421-01 Assay Submitter (PI): Charles Thornton NCGC Assay Overview: Expanded CTG repeats in the 3' untranslated region of the DM protein kinase (DMPK) gene causes type I myotonic dystrophy (DM1). DM1 is a multi-systemic disease with a prevalence of 1/7000. Clinical features include myotonia, progressive muscle weakness and wasting, cardiac arrhythmia, insulin resistance, hypersomnolence, cataracts, and other symptoms. The pathogenic effect of expanded CTG repeats stems from deleterious effects of the mutant transcript. CUGexp mRNA accumulates in nuclear foci and sequesters proteins of the muscleblind family, of which MBNL1 is the most common family member in skeletal muscles. The binding interaction between MBNL1 and CUGexp tracts leads to deregulation of alternative splicing and is therefore a key molecular step in the pathogenesis of DM1. To target this binding interaction, we optimized a protein-RNA binding assay in 1536-well format for identification of small molecule inhibitors of biotinylated (CUG)12 and his-tagged MBNL1 binding. Protein-RNA complex of MBNL1-His and Biotin-(CUG)12 captures the detection reagents terbium-labeled anti-His antibody and streptavidin conjugated XL665. This brings the terbium label within close proximity to XL665 to allow time-resolved fluorescence resonance energy transfer (TR-FRET). Inhibitors of MBNL1-(CUG)12 binding will disrupt TR-FRET.
NCGC Assay Protocol Summary: This is a TR-FRET binding assay with MBNL1-His and Biotin-(CUG)12 RNA. The assay uses a ratiometric measurement. In the presence of MBNL1-(CUG)12 complex, the excitation energy is transferred to the XL665 acceptor label, causing emission at 665nm, while the 545nm donor signal […]. Data were normalized to the controls for basal activity (buffer only) and 100% activity (with MBNL1-(CUG)12). […] The final titration was 92 nM to 58 uM. (3) Add 1 ul of terbium labeled anti-His antibody (0.055 ng/ul final concentration) (4) Add 1 ul of streptavidin-XL665 (5 nM final concentration) (5) Incubate 60 min at room temperature (6) Detect the assay plate in a EnVision plate reader (PerkinElmer) with Ex=340 nm, Em1=665 nm and Em2=545 nm. Keywords: mytonic dystrophy type I, DM1, muscleblind like 1, MBNL1, CUG expansion, protein-RNA binding inhibitor, high throughput screening, MLSMR, MLSCN, NIH Roadmap, qHTS and NCGC
% is set by controls: 0 for no effect and ±100 for the full control effect.

Activity change, negative = inhibition, inactive:
CCC(C(=O)OC)n1cnc2scc(-c3ccc(C)cc3)c2c1=O (stereo unspecified)
O=C(O)c1ccc2c(=O)n3c(nc2c1)/C(=C/c1ccc(OC(F)F)cc1OC(F)F)CC3
O=C1CCN(Cc2ccccc2)CCN1[C@H](CSc1ccccc1)c1ccccc1
CC(C)c1ccc(N(C(=O)c2ccco2)C(C(=O)NC2CCCC2)c2cccnc2)cc1 (stereo unspecified)
COc1ccc2c(C)c(CCC(=O)NC3CC3)c(=O)oc2c1C
O=C(c1ccccc1F)N(Cc1ccccc1)Cc1ccccc1
COc1ccc(OC)c(CCNC(=O)c2nn(C)c3c2CS(=O)(=O)c2ccccc2-3)c1
Cc1cc(=O)n2[nH]c(-c3cccc(Cl)c3)cc2n1
CS(=O)(=O)Nc1cccc(C2=NN(C(=O)c3cccc(F)c3)C(c3cccs3)C2)c1 (stereo unspecified)
COc1ccc(-c2cc(C(=O)N3CCN(Cc4ccc5c(c4)OCO5)CC3)on2)cc1OC
CC(C)CN(Cc1c(O)ccc2c(=O)c(-c3ccccc3)coc12)CC(C)C
COc1cc(C(=O)NCC2(c3ccccc3)CCCC2)ccc1OC(C)C
CC1C(=O)Nc2ccc(S(=O)(=O)N3CCN(c4ccccc4F)CC3)cc2NC1=O (stereo unspecified)
CCN1CCN(c2sc(S(C)(=O)=O)nc2S(=O)(=O)c2ccc(Cl)cc2)CC1
O=C1OC2(CCCCC2)CC2=C1C1O[C@](c3ccsc3)(Cc3ccccc31)O2 -2.14% [at 11.5 µM]
Cc1ccc2nc(SCC(=O)NC3CCCC3)[nH]c2c1
COc1ccc(COC(=O)c2ccc(Cl)c(S(=O)(=O)N3CCOCC3)c2)cc1F
Cc1ccc(-c2ccc(=O)n(Cc3ccc(F)cc3Cl)n2)cc1
Cc1cnc(C)c(N2CCN(C(=O)C3CCC(=O)N(CCc4cccc(F)c4)C3)CC2)n1 (stereo unspecified)
COc1cccc(OCC(O)CNC(=O)c2oc3c(C)c(C)ccc3c2C)c1 (stereo unspecified)
COC(=O)c1cc(S(=O)(=O)Nc2ccc(C)c(F)c2)c[nH]1
O=C(C1CCCN(S(=O)(=O)c2ccccc2)C1)N1CCN(c2ccc(F)cc2)CC1 (stereo unspecified)
O=C(c1ccccc1)N1CCC(CC2CC(c3ccc(Cl)cc3)=NO2)(C(=O)NCC2CCCCC2)CC1 (stereo unspecified)
COc1ccc(C(=O)NC2CCN(C(=O)Nc3ccc(F)cc3)CC2)cc1
COc1cc(C(=O)NCc2cc3cc(Cl)ccc3n2C)cc(OC)c1OC
CCOC(=O)N1CCC(N2Cc3cccc(C(=O)Nc4c(C)cccc4CC)c3C2=O)CC1
Cc1ccc(-n2nc3c(=O)n(C(C)C(=O)NCc4ccc5c(c4)OCO5)nc(C)c3c2C)cc1 (stereo unspecified)
Cc1ccc(C)c(NC(=O)c2cc(-c3cc(C)cc(C)c3O)n[nH]2)c1
CC(=O)N1CCC(C(=O)OCc2ccc(Cl)cc2)(c2ccccc2)CC1
Cc1cc(=O)oc2c3c(cc(OCC(=O)NCc4ccccn4)c12)OC(C)(C)CC3
COc1cnc(-c2ccccn2)nc1Oc1ccc(C(C)(C)C)cc1
Cc1ccc(OCC(=O)NC(C)c2ccccc2)cc1C (stereo unspecified)
COc1ccc(-c2nc3ccccc3c(=O)n2CCc2ccc(O)cc2)cc1
CCn1cc(CN2CCN(CC(C)(C)C)C(CCO)C2)c2ccccc21 (stereo unspecified)
CCc1ccc(OCC(=O)NCC(c2ccc(Cl)cc2)N2CCCCC2)cc1 (stereo unspecified)
C=CCSc1nc2c(c(=O)[nH]c(=O)n2C)n1Cc1ccccc1
CCOC(=O)C1(CCOc2ccccc2)CCN(Cc2cc(OC)cc(OC)c2)CC1
CCCC[C@]12Cc3cc(OC)c(OC)cc3C(O1)C1=C(CC3(CCCCC3)OC1=O)O2 -1.93% [at 11.5 µM]
COc1ccc(NC(=O)c2cccc3c2C(=O)N(CC2CCCO2)C3)cc1OC (stereo unspecified)
COc1ccc(-c2nn(-c3ccccc3)cc2/C=C2/SC(=S)N(CCCC(=O)O)C2=O)c(C)c1
CN(Cc1ccccc1)C(=O)c1ccc(COc2ccccc2)cc1
C=CCc1cccc(/C=N/NC(=O)COc2ccc(-n3cnnn3)cc2)c1O
Cc1ccc(CS(=O)Cc2ccc(C(=O)N3CCOCC3)o2)cc1 (stereo unspecified)
Cc1c(C(=O)NCC(c2ccco2)N2CCCC2)oc2ccc(Cl)cc12 (stereo unspecified)
COc1cc(/C=C/C(=O)N2CCc3ccccc3C2)cc(OC)c1OC
Cc1cc2c(c(=O)n1Cc1ccccc1)C1O[C@](CCCCN3C(=O)c4ccccc4C3=O)(Cc3ccccc31)O2 41.3% [at 11.5 µM]
COc1ccc(CNS(=O)(=O)c2ccc(NC(=O)N3CCCCC3)cc2)cc1
CCn1c(=S)sc2c(=O)n(CC(=O)Nc3cccc(Br)c3)c(C)nc21
COc1cc(CCC(=O)N2CCN(c3ccccc3Cl)CC2)cc(OC)c1OC
COc1ccc2[nH]c(=O)c(CN(Cc3cccnc3)S(=O)(=O)c3ccccc3F)cc2c1
CC(=O)c1cccc(NC(=O)CN2C(=O)c3cccnc3Oc3ccc(Cl)cc32)c1
Cc1ccc(-c2csc(NC3OC(=O)c4ccccc43)n2)cc1 (stereo unspecified)
FC(F)(F)c1nnc2c3ccccc3c(Cl)nn12
Cc1ccccc1N1CCN(S(=O)(=O)c2ccc3ccccc3c2)CC1
CCOc1ccc(NC(=O)C2CCN(C(=O)N3CCOc4ccccc43)CC2)cc1
CNC(=O)c1sc(Nc2ccc(OCc3ccccc3)cc2)nc1C
COc1cccc(C2CC(c3cccs3)=NN2C(=O)CSC2=NCCS2)c1OC (stereo unspecified)
OC(CNCCc1ccc(Cl)cc1Cl)COc1ccccc1 (stereo unspecified)
Cc1[nH]c(C)c(S(=O)(=O)N2CCN(c3cccc(C(F)(F)F)c3)CC2)c1C(=O)N1CCCC1
C=CCSc1nnc(N2C(=O)C(O)=C(C(=O)c3ccco3)C2c2ccc(F)cc2)s1 (stereo unspecified)
COc1cccc(CNC(=O)Cn2c(=O)oc3cc(S(=O)(=O)N4CCCCC4)ccc32)c1
